From the supplement of paper PMC6763611

Test system: Plasmodium falciparum NF54
Test: growth inhibition relative to untreated control; higher = more inhibition
Conditions: 5 µM; MM + chorismate end-products (CM screening medium); 72 h
Summary of the method: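 P. falciparum NF54 ring stages (1% hematocrit, 1% parasitemia, 100 μL/well in 96-well half-area dark plates) were exposed for 72 h at 37 °C to single 5 μM or 1 μM doses of Pathogen Box compounds. The medium was minimal RPMI or minimal RPMI plus chorismate end-products (2.2 μM folate, 7.3 μM pABA, 7.3 μM pHBA, 111 μM tyrosine, 90 μM phenylalanine, tryptophan). Growth inhibition was read by SYBR Green, normalised to untreated controls, with uninfected erythrocytes as background.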

SMILES | growth inhibition [%]
COc1cc(C2=NCCN2)cc2cc(-c3ccc(C4=NCCN4)cc3)oc12 | 98.4
O=C(Nc1nc(-c2ccccn2)cs1)C1CC1c1ccccc1F (centres undefined) | 54.3
CCCn1c(NC(=O)c2ccc3ccccc3n2)nc2ccccc21 | 86.1
Cc1cc(Cl)c(S(=O)(=O)N2CCCC2)cc1OCC(=O)NC1CCCCC1 | 82.3
COc1cc(NC(=O)Cc2nn(C)c(=O)c3ccccc23)ccc1Cl | 15.2
CC(C)(C)c1ccc(N[C@@H]2CCCC[C@H]2NC(=O)c2ccco2)cc1 | < 0
CC(C)C(Oc1cccc2ccccc12)C(=O)O (centres undefined) | < 0
Cc1cc(OCC(=O)NCc2ccccc2)c2cc(Br)ccc2n1 | 56.5
FC(F)(F)c1cnc(Sc2nnc(-c3ccncc3)o2)c(Cl)c1 | 64
Cc1cc(NC(=O)c2ccc(Oc3ccc(Cl)cc3O)o2)no1 | 24.4
N#Cc1nc(-c2ccccc2F)oc1NCCc1ccccc1 | < 0
Cc1nn2c(O)c3c(nc2c1-c1ccc(F)cc1)CCCC3 | 36.7
N#CCN(CCCCN1CCN(c2ccc(F)cc2)CC1)C(=O)OCc1ccccc1 | 32.3
CC(C)/N=c1\cc2n(-c3ccc(Cl)cc3)c3ccccc3nc-2cc1Nc1ccc(Cl)cc1 | 90
O=C(Nc1ccc(C(F)(F)F)c(C(F)(F)F)c1)c1cc(Cl)ccc1O | > 100
CC1=Nc2ccc(Cl)cc2C(O)(c2ccc(C)cc2)N1CCN1CCCCC1 (centres undefined) | > 100
CCC(NC(=O)c1ccccc1NC(=O)c1ccc(C)cc1)C(=O)OC (centres undefined) | 97.1
COc1ccc(N(CCc2cccc(C)n2)C(=O)C2CCCCC2)cc1 | 4.56
CNc1cc(C)nc(C2CN(C(=O)c3n[nH]c4ccccc34)CCO2)c1 (centres undefined) | 41.7
C[C@H](c1ccc2c(c1)CCCC2)N(C)c1ncc2c(N)nc(N)nc2n1 | 36

SMILES | growth inhibition [%]
COc1ccc(C(=N)N)cc1-c1cn(-c2ccc(C(=N)N)cc2)nn1 | 47.8
Cc1cc(C(=O)Nc2cnn(Cc3ccc(Cl)cc3Cl)c2)no1 | 88.6
Nc1cccnc1Nc1ccc(Cl)cc1 | 47.3
Nc1nccc2ccc(-c3ccc4nccn4c3)cc12 | 97.8
CCS(=O)(=O)N(Cc1ccco1)Cc1cc2ccc(C)cc2nc1O | 87.4
Clc1ccc(CCNc2cc(-c3ccccc3)nc3ncnn23)cc1 | 5.05
CCN(CC)C(=O)N1CCN(C)CC1 | < 0
CNc1snc(C)c1C(=O)NCCOc1ccc(OC)cc1 | 42.9
CS(=O)(=O)c1cccc(-c2cnc3[nH]cc(-c4ccc(CCC(=O)O)cc4)c3c2)c1 | > 100
NC(=O)c1cc(-c2ccsc2)ccc1OCCOc1ccccc1 | 4.73
CO[C@H]1/C=C\O[C@@]2(C)Oc3c(C)c(O)c4c(O)c(/c(=C/NN5CCN(C)CC5)c(O)c4c3C2=O)=N\C(=O)/C(C)=C\C=C/[C@H](C)[C@H](O)[C@@H](C)[C@@H](O)[C@@H](C)[C@H](OC(C)=O)[C@@H]1C | > 100
CN1CCN(c2nccc3[nH]c(-c4cccc(F)c4)cc23)CC1 | 99
Nc1nc(N)c2c3c(sc2n1)CN(Cc1ccccc1)CC3 | 60.8
COc1cc2ncnc(NC3CCN(Cc4ccccc4)CC3)c2cc1OC | 99.3
O=C(Nc1cccnc1)c1c(O)c2cccc3c2n(c1=O)CC3 | 4.63
Cc1nn(C(=O)Nc2cccc(C(F)(F)F)c2)c(C)c1Sc1ncccn1 | 80.1
Cc1nn(C)cc1C(C)Nc1nncc(-c2ccc(C(F)(F)F)cc2)n1 (centres undefined) | 99.9
O=C(NC1=NCCS1)c1sc2cc(F)ccc2c1Cl | < 0
Cc1cc(NCC(C)C)c2[nH]nc(-c3ccccc3)c2n1 | 99.7
